Seven molecules from PubChem BioAssay (EPA / NIEHS) can be followed below.

Inconclusive results are not listed. Activity calls are given as the source filed them. The calls were made as follows, unless noted: active = hit-call score of the fitted dose curve at least 0.9, where 1 is the maximum; inactive = score below 0.9.

Assay [1] can be described thus: ATG_PXRE_CIS: Attagene CIS-FACTORIAL HepG2 Assay for human Pregnane X Receptor Element (PXRE) (AID 2282957). Particulars: HepG2 Attagene CIS-FACTORIAL PXRE reporter, mRNA; actives raise or lower the signal. An outline of the steps: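 Using HepG2 transfected with multiple reporter transcription units, endogenous factor-driven transcription was scored as reporter mRNA after 24 h exposure.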

A short description of assay [2]: ATG_PPRE_CIS: Attagene CIS-FACTORIAL HepG2 Assay for human Peroxisome Proliferator-activated Response Element (PPRE) (AID 2282958). Particulars: HepG2 PPRE cis-element reporter, Attagene transcription factor profiling; actives raise or lower the signal. In outline:
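In this cell-based multiplex, a PPRE cis element drives a reporter sequence in transiently transfected HepG2 cells. Following 24 h treatment, labeled cDNA amplicons are sized and quantified by capillary electrophoresis, with DMSO defining baseline.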

Assay [3] is described as follows: ATG_RORE_CIS: Attagene CIS-FACTORIAL HepG2 Assay for human RAR-related Orphan Receptor Element (RORE) (AID 2282959). The note with it: HepG2 Attagene cis-factorial RORE reporter, mRNA; actives raise or lower the signal. An outline of the steps:
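Endogenous factor activity at a cis response element is read as reporter transcript levels in HepG2 cells, 24 h post-dose. Transcripts are quantified by RT-PCR with capillary electrophoresis, and data fitted in both directions against DMSO.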

Assay [4] in a line: ATG_Sox_CIS: Attagene CIS-FACTORIAL HepG2 Assay for human SRY-box transcription factor (SOX) (AID 2282960). The note with it: HepG2 Attagene cis-factorial SOX reporter, mRNA; actives raise or lower the signal. In outline: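 Measures mRNA induction of a SOX1-associated reporter in HepG2 after 24 h dosing. Fluorescently labelled RT-PCR fragments are separated by capillary electrophoresis, and gain or loss relative to DMSO control is fitted.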

The target of assay [5] is Transcription factor Sp1 (Homo sapiens) (UniProt P08047). The assay is described as follows: ATG_Sp1_CIS: Attagene CIS-FACTORIAL HepG2 Assay for human Specificity Protein 1 (Sp1) (AID 2282961). Particulars: HepG2 Sp1 cis-reporter transcription, actives raise or lower the signal. An outline of the steps:
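Cells: HepG2, transiently transfected with cis-regulated multiplexed reporters. Exposure: 24 h. Detection: reporter transcripts amplified, fluorescently labeled, restriction-digested and sized by capillary electrophoresis. Analysis: bidirectional fit relative to DMSO.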

In assay [6] the target is Signal transducer and activator of transcription 3 (Homo sapiens) (UniProt P40763). Kind of assay: ATG_STAT3_CIS: Attagene CIS-FACTORIAL HepG2 Assay for human Signal Transducer and Activator of Transcription 3 (STAT3) (AID 2282963). Particulars: HepG2, Attagene cis-factorial STAT3 reporter transcription; actives raise or lower the signal. An outline of the steps: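 Readout is reporter transcript quantified by RT-PCR and capillary electrophoresis, with 6-FAM primer extension and HpaI digestion. Total RNA is taken 24 h after dosing transiently transfected HepG2 carrying cis-regulated reporter units. Bidirectional fit against DMSO.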

Assay [7] is described as follows: ATG_TA_CIS: Attagene CIS-FACTORIAL HepG2 Assay for human TA Basal Promoter (AID 2282964). The note with it: HepG2 Attagene CIS-factorial TA basal promoter reporter; actives raise or lower the signal. In outline:
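Cis-factorial format in HepG2: reporters report endogenous factors, not chimeric Gal4 fusions. After 24 h treatment, reporter transcripts were measured by RT-PCR-capillary electrophoresis fluorescence, analysed bidirectionally versus DMSO.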

Assay [8] in a line: ATG_TCF_b_cat_CIS: Attagene CIS-FACTORIAL HepG2 Assay for human T-Cell-Factor with beta-catenin (TCF/b-cat) (AID 2282965). Particulars: HepG2 TCF/beta-catenin cis-reporter transcription, actives raise or lower the signal. In outline: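 Endogenous transcription factor activity is captured through cis-promoter reporter constructs transiently introduced into human HepG2 liver cells. Induced reporter mRNA is measured after 24 h and fitted bidirectionally relative to DMSO.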

Assay [9] is described as follows: ATG_TAL_CIS: Attagene CIS-FACTORIAL HepG2 Assay for human TAL Basal Promoter (AID 2282966).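 Also: background control endpoint measuring basal TAL promoter reporter mRNA not a specific factor.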 The note with it: HepG2 Attagene cis-factorial TAL promoter reporter; actives raise or lower the signal. In outline:
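After 24 hours of chemical exposure, transfected HepG2 cells yielded RNA that was converted to 6-FAM-labelled, HpaI-digested reporter fragments for capillary electrophoresis. Values derive from bidirectional fitting against DMSO controls.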

The nature of assay [10]: ATG_TGFb_CIS: Attagene CIS-FACTORIAL HepG2 Assay for human Transforming Growth Factor (TGF) (AID 2282967). Particulars: HepG2 Attagene CIS TGFb reporter, mRNA transcription; actives raise or lower the signal. An outline of the steps: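 Multiplexed cis-reporter HepG2 system, 24 h treatment; mRNA induction read by fluorescence after RT-PCR and CE; DMSO negative control, bidirectional curve fitting.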

Assay [11] is described as follows: ATG_VDRE_CIS: Attagene CIS-FACTORIAL HepG2 Assay for human Vitamin D Receptor Element (VDRE) (AID 2282968). The note with it: HepG2 VDRE cis-reporter transcription, actives raise or lower the signal. An outline of the steps: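 Readout is VDRE-driven reporter mRNA reflecting endogenous factor activity in human HepG2 cells, sampled 24 h post-dose. Quantification used labelled RT-PCR products separated by capillary electrophoresis; bidirectional analysis relative to DMSO.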

The target in assay [12] is Nuclear receptor subfamily 1 group I member 3 (Homo sapiens) (UniProt Q14994). Kind of assay: ATG_CAR_TRANS: Attagene TRANS-FACTORIAL HepG2 Assay for human Constitutive Androstane Receptor (CAR) (AID 2282969; active = hit-call score of the fitted dose curve at least 0.9, where 1 is the maximum;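 also: activators raise reporter mRNA above DMSO so AC50 marks induction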). The note with it: HepG2 Attagene TRANS-FACTORIAL CAR reporter. In outline:
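Signal is reporter mRNA induction relative to DMSO, measured 24 h after dosing by RT-PCR with fluorescent primer extension and capillary electrophoresis. Human HepG2 liver cells carried transiently transfected chimeric NR-Gal4/GAL4-UAS reporter constructs.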

Assay [13] addresses Estrogen receptor (Homo sapiens) (UniProt P03372). Kind of assay: ATG_ERa_TRANS: Attagene TRANS-FACTORIAL HepG2 Assay for human Estrogen Receptor alpha (ERa) (AID 2282970; active = hit-call score of the fitted dose curve at least 0.9, where 1 is the maximum). The note with it: HepG2 Attagene TRANS ERa GAL4 reporter, mRNA. In outline:
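Liver-derived HepG2 cells expressing chimeric nuclear receptor-Gal4 proteins from transient transfection were exposed for 24 hours. Gain of reporter mRNA signal versus DMSO, read by capillary electrophoresis of FAM-labelled PCR products, was recorded.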

Assay [14] deals with X-box-binding protein 1 (Homo sapiens) (UniProt P17861). Kind of assay: ATG_Xbp1_CIS: Attagene CIS-FACTORIAL HepG2 Assay for human X-box Binding Protein 1 (XBP1) (AID 2282972). Particulars: HepG2 XBP1 cis-element reporter, Attagene multiplex; actives raise or lower the signal. An outline of the steps:
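Multiplexed cis-reporter readout in transfected HepG2 liver cells. Exposure lasted 24 hours. Activity in either direction was fitted against DMSO as negative control and baseline.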

Assay [15] is described as follows: ATG_M_19_TRANS: Attagene TRANS-FACTORIAL HepG2 Assay for M19 Transcription Factor (Internal Marker) (AID 2282974; active = hit-call score of the fitted dose curve at least 0.9, where 1 is the maximum). The note with it: HepG2 Attagene TRANS-FACTORIAL M19 internal marker reporter. An outline of the steps:
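Reporter mRNA induction was measured in transfected HepG2 cells 24 h after dosing. Endpoint fitted upward relative to DMSO and serves as a background control within the multiplexed TRANS panel.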

Assay [16] is described as follows: ATG_GAL4_TRANS: Attagene TRANS-FACTORIAL HepG2 Assay for GAL4 (Internal Marker) (AID 2282976; active = hit-call score of the fitted dose curve at least 0.9, where 1 is the maximum). The note with it: HepG2 Attagene TRANS GAL4 internal marker reporter. An outline of the steps: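 First, HepG2 cells were transfected with reporter units under GAL4-UAS control. Next, they were treated with chemical for 24 h. Finally, RNA was reverse-transcribed, PCR-amplified, FAM-labelled and resolved by capillary electrophoresis, with induction scored against DMSO.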

The target of assay [17] is Estrogen-related receptor gamma (Homo sapiens) (UniProt P62508). The assay is described as follows: ATG_ERRg_TRANS: Attagene TRANS-FACTORIAL HepG2 Assay for human Estrogen-Related Receptor gamma (ERRg) (AID 2282977; active = hit-call score of the fitted dose curve at least 0.9, where 1 is the maximum;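 also: hits increase reporter signal over DMSO so potencies reflect activators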). The note with it: HepG2 Attagene TRANS reporter, ERRg transactivation. In outline: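 Induction of reporter transcripts through a chimeric NR-Gal4 protein is quantified in transfected human HepG2 liver cells after 24 h chemical exposure, using RT-PCR with capillary electrophoresis detection and DMSO as baseline.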

Assay [18] in a line: ATG_SREBP_CIS: Attagene CIS-FACTORIAL HepG2 Assay for human Sterol Regulatory Element Binding (SREBP) (AID 2282962). The note with it: HepG2 Attagene cis-factorial SREBP reporter, mRNA; actives raise or lower the signal. An outline of the steps: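 Endogenous factor activity is measured in HepG2 through multiplexed reporter units under cis-element control. Following a 24 h incubation, reporter transcripts are reverse-transcribed, PCR-amplified and sized by capillary electrophoresis; activity is fitted in both directions relative to DMSO.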

Assay [19] concerns the target Glucocorticoid receptor (Homo sapiens) (UniProt P04150). Kind of assay: ATG_GR_TRANS: Attagene TRANS-FACTORIAL HepG2 Assay for human Glucocorticoid Receptor (GR) (AID 2282978; active = hit-call score of the fitted dose curve at least 0.9, where 1 is the maximum;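 also: activators score as hits since higher reporter transcript over DMSO is fitted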). The note with it: HepG2 Attagene TRANS GR reporter, mRNA transcription. In outline:
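Reporter transcript levels, detected by fluorescence after RT-PCR and capillary electrophoresis, served as the endpoint. HepG2 cells bearing transfected GAL4-UAS reporters responsive to NR-GAL4 chimeras were incubated with compound 24 h; DMSO defined baseline.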

In assay [20] the target is Steroid hormone receptor ERR1 (Homo sapiens) (UniProt P11474). Kind of assay: ATG_ERRa_TRANS: Attagene TRANS-FACTORIAL HepG2 Assay for human Estrogen-Related Receptor alpha (ERRa) (AID 2282971; active = hit-call score of the fitted dose curve at least 0.9, where 1 is the maximum). Particulars: HepG2 Attagene TRANS reporter, ERRa transactivation. In outline:
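Reporter transcript induction was quantified by RT-PCR and capillary electrophoresis of FAM-labelled, HpaI-cut products after 24 h treatment of HepG2 cells carrying transiently transfected GAL4-UAS reporter units and an exogenous ERRa-Gal4 fusion; activity scored as increase over DMSO.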

X-box-binding protein 1 (Homo sapiens), sequence (P17861 whole entry, looked up): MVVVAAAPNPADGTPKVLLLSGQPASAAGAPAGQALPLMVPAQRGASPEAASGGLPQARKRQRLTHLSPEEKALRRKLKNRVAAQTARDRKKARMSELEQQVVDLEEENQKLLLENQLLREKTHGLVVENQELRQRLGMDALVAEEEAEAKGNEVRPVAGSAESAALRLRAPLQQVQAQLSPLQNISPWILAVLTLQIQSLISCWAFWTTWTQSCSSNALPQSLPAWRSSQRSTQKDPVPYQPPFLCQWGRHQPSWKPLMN
Estrogen receptor (Homo sapiens), sequence (P03372 whole entry, looked up, the tested form may be a part): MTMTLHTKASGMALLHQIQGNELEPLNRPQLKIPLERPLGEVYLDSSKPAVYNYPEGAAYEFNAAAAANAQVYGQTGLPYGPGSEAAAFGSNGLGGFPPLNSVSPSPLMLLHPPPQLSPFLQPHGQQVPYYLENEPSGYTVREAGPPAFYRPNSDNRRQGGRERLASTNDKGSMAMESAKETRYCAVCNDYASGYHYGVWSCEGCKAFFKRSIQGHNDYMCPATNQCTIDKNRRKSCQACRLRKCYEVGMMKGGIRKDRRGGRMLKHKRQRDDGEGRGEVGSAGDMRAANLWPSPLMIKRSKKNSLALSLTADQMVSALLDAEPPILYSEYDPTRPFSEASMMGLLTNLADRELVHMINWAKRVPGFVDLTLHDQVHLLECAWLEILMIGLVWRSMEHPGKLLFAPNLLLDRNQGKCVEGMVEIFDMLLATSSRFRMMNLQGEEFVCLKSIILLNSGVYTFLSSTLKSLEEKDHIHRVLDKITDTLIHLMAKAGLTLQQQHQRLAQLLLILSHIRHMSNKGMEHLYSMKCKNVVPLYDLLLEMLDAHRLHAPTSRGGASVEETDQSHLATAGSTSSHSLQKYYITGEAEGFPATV
Nuclear receptor subfamily 1 group I member 3 (Homo sapiens), sequence (Q14994 whole entry, looked up, the tested form may be a part): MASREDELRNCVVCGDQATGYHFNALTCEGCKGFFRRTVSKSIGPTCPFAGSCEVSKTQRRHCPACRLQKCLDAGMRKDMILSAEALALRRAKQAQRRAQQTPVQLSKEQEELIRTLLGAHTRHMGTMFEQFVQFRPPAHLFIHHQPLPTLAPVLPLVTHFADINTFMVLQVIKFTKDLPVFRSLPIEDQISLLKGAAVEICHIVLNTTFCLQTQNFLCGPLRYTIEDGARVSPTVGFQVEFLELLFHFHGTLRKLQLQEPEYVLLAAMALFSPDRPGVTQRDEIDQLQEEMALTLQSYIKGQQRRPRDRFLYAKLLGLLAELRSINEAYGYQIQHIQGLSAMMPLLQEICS
Transcription factor Sp1 (Homo sapiens), sequence (P08047 whole entry, looked up): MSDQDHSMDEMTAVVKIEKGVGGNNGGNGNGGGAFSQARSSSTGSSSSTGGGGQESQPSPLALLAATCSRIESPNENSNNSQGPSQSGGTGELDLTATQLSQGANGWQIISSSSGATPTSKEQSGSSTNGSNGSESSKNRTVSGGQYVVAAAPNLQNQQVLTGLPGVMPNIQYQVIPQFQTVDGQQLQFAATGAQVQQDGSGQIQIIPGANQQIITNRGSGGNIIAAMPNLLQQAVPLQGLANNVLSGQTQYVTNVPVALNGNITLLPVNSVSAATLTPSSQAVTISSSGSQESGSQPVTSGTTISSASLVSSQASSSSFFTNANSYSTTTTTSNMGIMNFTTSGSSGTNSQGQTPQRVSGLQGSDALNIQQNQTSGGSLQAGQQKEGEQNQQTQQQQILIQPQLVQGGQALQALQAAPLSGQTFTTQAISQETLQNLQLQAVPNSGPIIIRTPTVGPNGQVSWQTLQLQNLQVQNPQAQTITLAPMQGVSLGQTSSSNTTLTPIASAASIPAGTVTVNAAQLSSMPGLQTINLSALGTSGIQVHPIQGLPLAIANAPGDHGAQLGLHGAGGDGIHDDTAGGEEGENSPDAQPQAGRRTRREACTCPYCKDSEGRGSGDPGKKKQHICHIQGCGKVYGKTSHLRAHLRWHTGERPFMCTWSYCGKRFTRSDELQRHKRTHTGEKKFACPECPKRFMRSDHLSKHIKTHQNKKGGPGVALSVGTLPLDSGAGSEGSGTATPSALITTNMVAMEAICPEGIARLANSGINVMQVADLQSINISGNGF
Estrogen-related receptor gamma (Homo sapiens), sequence (P62508 whole entry, looked up, the tested form may be a part): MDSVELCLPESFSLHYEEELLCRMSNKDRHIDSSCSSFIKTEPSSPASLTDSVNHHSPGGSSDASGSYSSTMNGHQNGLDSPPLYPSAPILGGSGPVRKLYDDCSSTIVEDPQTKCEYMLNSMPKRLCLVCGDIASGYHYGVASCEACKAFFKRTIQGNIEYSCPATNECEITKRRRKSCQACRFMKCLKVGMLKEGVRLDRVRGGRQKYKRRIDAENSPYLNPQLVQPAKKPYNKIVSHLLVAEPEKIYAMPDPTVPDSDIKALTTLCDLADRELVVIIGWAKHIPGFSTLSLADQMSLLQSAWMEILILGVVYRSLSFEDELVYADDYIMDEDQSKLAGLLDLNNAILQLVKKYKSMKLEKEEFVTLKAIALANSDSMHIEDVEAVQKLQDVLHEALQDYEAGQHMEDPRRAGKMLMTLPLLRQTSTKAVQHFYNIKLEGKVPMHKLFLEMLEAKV
Glucocorticoid receptor (Homo sapiens), sequence (P04150 whole entry, looked up, the tested form may be a part): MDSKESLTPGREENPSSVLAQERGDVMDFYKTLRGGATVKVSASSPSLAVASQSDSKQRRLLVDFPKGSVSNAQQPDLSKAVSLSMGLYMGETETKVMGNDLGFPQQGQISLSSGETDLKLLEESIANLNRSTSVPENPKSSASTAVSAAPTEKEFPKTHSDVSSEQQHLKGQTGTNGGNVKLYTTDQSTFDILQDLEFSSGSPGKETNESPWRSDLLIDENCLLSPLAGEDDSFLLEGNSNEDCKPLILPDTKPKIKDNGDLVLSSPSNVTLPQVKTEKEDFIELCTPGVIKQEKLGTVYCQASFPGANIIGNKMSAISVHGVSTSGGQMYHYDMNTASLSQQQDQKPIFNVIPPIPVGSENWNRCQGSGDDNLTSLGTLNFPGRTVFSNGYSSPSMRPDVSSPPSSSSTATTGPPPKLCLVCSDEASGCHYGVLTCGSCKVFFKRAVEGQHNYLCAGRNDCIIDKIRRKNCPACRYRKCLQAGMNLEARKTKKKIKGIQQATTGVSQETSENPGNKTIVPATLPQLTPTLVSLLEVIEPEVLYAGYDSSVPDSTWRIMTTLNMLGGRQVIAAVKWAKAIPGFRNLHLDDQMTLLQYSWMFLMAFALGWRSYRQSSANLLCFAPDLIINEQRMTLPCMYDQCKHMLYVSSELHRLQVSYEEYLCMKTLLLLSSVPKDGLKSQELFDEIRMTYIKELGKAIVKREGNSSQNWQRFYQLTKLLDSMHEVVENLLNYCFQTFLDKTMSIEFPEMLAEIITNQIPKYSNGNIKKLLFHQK
Steroid hormone receptor ERR1 (Homo sapiens), sequence (P11474 whole entry, looked up, the tested form may be a part): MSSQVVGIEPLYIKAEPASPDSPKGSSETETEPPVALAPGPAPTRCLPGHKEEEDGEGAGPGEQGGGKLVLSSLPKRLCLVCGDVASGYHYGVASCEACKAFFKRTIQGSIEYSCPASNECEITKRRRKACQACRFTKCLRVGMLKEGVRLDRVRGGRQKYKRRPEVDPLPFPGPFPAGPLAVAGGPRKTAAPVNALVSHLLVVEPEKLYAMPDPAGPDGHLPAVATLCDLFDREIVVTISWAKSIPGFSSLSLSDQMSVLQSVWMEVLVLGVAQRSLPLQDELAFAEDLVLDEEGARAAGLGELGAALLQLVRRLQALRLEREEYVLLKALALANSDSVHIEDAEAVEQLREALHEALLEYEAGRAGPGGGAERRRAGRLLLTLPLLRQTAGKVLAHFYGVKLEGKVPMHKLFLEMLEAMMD
Signal transducer and activator of transcription 3 (Homo sapiens), sequence (P40763 whole entry, looked up): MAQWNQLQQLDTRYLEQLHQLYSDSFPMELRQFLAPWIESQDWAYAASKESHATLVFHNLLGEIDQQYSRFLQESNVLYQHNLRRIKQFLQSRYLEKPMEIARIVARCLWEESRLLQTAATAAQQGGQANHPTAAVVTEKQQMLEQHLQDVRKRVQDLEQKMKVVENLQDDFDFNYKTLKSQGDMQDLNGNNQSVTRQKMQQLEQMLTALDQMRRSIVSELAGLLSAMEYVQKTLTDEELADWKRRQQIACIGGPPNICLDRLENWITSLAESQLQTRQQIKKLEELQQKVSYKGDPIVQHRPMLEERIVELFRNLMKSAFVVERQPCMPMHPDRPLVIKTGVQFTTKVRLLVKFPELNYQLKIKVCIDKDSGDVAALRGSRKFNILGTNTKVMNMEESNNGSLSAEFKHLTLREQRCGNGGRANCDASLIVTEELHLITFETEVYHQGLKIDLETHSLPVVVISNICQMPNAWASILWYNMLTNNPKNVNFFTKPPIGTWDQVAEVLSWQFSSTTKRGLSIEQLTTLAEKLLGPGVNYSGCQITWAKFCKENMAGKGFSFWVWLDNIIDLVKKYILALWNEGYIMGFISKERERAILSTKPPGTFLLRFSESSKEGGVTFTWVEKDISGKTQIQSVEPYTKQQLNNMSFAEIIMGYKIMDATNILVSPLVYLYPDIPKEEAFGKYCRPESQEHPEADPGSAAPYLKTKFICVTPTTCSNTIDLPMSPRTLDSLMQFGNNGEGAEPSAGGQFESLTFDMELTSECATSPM

Consider `CCO[Si](CCC1CCC2OC2C1)(OCC)OCC` (centres undefined), for which the result in [1], in [2], in assay [3], in assay [4], in assay [5] and in assay [6] was inactive. Besides, the molecule was classed as inactive in assay [7], in [8], in [9], in [10], in assay [11] and in assay [12]. Moreover, the molecule was called inactive in assay [13], in assay [14], in assay [15], in assay [16] and in assay [17].

With `FC(F)(F)C(F)(F)C(F)(F)Br`, the call in [1], in assay [2], in [3], in [4], in assay [5] and in [18] was inactive. The molecule was classed as inactive in assay [7], in [8], in assay [9], in assay [10], in [11] and in assay [12]. Moreover, the molecule was classed as inactive in assay [13], in [14], in [15] and in [16].

Take `CCc1cccc(CC)c1NC(=O)C(=O)O`: the molecule was classed as inactive in assay [1], in assay [2], in assay [3], in assay [4], in assay [5] and in assay [18]. Moreover, the result in assay [7], in [8], in assay [9], in assay [10], in assay [11] and in assay [12] was inactive. Moreover, the call in assay [14], in assay [15], in [16], in [17] and in assay [19] was inactive.

Turning to `CCCC=O`, the result in assay [1], in [2], in assay [3], in [4], in [5] and in assay [18] was inactive. Further, the result in [7], in [8], in assay [9], in assay [10], in [11] and in [20] was inactive. In addition, the call in assay [14], in [15], in assay [16], in assay [17] and in assay [19] was inactive.

Turning to `O=C(NCc1ncc(C(F)(F)F)cc1Cl)c1c(Cl)cccc1Cl`, the results for the AC50 in assay [1] and in assay [18] were 0.799 µM (active) and 10.1 µM (active), respectively. Besides, the call in assay [2], in assay [3], in assay [4], in assay [5], in assay [7] and in assay [9] was inactive. Further, the outcome in assay [10], in assay [11], in [13], in [14] and in [19] was inactive.

As for `CCCCCCCCCCCCCCCCCC[N+](C)(C)Cc1ccccc1`, the outcome in assay [1], in assay [3], in [7], in assay [8], in [9] and in assay [10] was inactive. The call in [12], in assay [13], in assay [20], in assay [14], in assay [16] and in [17] was inactive. Moreover, the AC50 in [2] is 79.8 µM (active); in assay [4], 12.4 µM (active); in assay [18] it was 13.2 µM (active); in assay [6], 88.9 µM (active); in assay [11] it was 50 µM (active).

In the case of `O=P(O)(O)CCC(F)(F)C(F)(F)C(F)(F)C(F)(F)C(F)(F)C(F)(F)C(F)(F)C(F)(F)F`, the molecule was called inactive in [1], in assay [2], in assay [3], in assay [4], in assay [5] and in assay [18]. Further, the call in assay [7], in assay [8], in assay [9], in assay [10], in assay [11] and in assay [12] was inactive. The molecule was classed as inactive in assay [13], in [14], in assay [15], in [16] and in assay [19].
